# PubChem BioAssay (NCATS)
# Several values for one entry are separate records, joined by “and”; a condition that tells them apart may be missing. Identical values can stand only once. Values without a mark were called inactive. Results filed as inconclusive are left out. Where a call stands in place of a potency, no number is given. Activity calls are given as the source filed them. Calls follow the shape of the dose curve; as a rule, active = well fitted curve in the direction sought with a large enough effect; inconclusive = small, poorly fitted or top-dose-only effect, or another doubt; inactive = no such curve, though single readings can be large; an effect the other way counts as inactive or inconclusive.
# Legend:
# [1] = qHTS for compounds that reverse cellular toxicity of Amyloid beta (A-beta) peptide in yeast: LOPAC Validation Assay (AID 720559); conditions: Potency: rescue of growth toxicity
# How it was run: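 Activity is expressed relative to DMSO and an equimolar ferric chloride/clioquinol mix. Compounds were pinned into medium with A-beta-expressing yeast, grown 48 hr at 30 C, then read by absorbance at 600 nm.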
# [2] = qHTS for Activators of Parkin Expression: LOPAC Validation Assay (NLuc Reporter) (AID 720572; also: potency is read from the fitted curve at half-maximal effect)
# How it was run: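 Neuronal line stably carrying a FLuc/NLuc coincidence reporter under the Parkin promoter, seeded 24 h, then dosed in 7-point series for 24 h at 37 C. NLuc luminescence read after FLuc; normalized to DMSO and positive control (100%).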
# [3] = qHTS for Activators of Parkin Expression: LOPAC Validation Assay (FLuc Reporter) (AID 720573; also: potency is read from the fitted curve at half-maximal effect)
# How it was run: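 A neuronal cell line harbouring FLuc and NLuc reporters behind the Parkin promoter was exposed to compounds for 24 h. Firefly luciferase signal, measured after 10 min with detection reagent, was scaled to DMSO and positive-control wells.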
# [4] = molecular target: T1, Hexokinase-4 (Homo sapiens) + Glucokinase regulatory protein (Homo sapiens) (UniProt P35557+Q14397); experiment: qHTS assay for inhibitors of recombinant human GCK-GKRP interaction: Diaphorase-coupled assay (AID 743205)
# T1 sequence (P35557 whole entry, looked up): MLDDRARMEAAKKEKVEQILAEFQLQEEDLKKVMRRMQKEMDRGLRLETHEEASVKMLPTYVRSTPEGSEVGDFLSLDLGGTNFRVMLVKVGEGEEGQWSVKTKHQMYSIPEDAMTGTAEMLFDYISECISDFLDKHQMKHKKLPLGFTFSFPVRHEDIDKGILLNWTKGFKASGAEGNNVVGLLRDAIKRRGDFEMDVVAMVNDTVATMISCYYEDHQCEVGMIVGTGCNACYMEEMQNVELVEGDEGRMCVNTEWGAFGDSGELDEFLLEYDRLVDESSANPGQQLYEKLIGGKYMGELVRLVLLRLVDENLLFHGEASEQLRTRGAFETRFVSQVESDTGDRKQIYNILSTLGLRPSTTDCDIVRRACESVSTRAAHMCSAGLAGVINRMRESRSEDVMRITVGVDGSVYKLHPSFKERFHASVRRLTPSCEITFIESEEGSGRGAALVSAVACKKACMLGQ
# T1 sequence (Q14397 whole entry, looked up): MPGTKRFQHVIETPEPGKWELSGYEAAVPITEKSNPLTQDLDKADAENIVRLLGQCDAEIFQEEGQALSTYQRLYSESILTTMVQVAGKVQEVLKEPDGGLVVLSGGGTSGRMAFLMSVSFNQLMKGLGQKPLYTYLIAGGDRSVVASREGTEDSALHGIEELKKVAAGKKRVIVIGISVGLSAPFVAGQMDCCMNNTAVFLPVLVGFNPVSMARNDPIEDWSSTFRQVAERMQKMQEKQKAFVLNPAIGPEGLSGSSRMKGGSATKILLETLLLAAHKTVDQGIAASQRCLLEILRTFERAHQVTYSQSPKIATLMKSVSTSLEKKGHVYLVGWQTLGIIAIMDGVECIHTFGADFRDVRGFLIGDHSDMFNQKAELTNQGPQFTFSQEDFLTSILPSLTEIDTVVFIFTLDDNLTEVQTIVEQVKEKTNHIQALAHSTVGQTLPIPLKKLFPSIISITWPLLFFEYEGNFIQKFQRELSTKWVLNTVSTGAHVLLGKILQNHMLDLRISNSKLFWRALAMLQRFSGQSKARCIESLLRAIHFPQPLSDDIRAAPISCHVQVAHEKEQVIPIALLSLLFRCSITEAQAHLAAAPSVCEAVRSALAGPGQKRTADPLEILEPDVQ
# How it was run: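 Inhibitors of the GCK–GKRP complex relieve GKRP suppression of GCK, detected through a G6PDH–diaphorase cascade reducing resazurin. Human GST-GCK and FLAG-GKRP are used at 10 nM with 5 mM glucose and 0.4 mM ATP.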
# [5] = molecular target: T1, Hexokinase-4 (Homo sapiens) + Glucokinase regulatory protein (Homo sapiens); experiment: qHTS assay for inhibitors of recombinant human GCK-GKRP interaction: ADP-Glo assay (AID 743206)
# How it was run: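 GST-GCK and FLAG-GKRP (15 nM each in the dispensed mix, with 2 uM S6P) react with 0.4 mM ATP and 5 mM glucose (final) in Hepes pH 7.6 for 60 min at room temperature. ADP is measured by ADP-Glo luminescence.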
# [6] = qHTS Assay for Identifying Gametocytocidal Compounds (AID 743244); also: potency is read from the fitted curve at half-maximal effect;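 as to max response: actives lower the fluorescent signal which means gametocytes are killed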; conditions: P. falciparum 3D7 stage III-V gametocytes, alamarBlue, 72 h; max response: hits give low values
# How it was run: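 Late gametocytes (III–V), P. falciparum 3D7; 72 h drug, then 24 h alamarBlue; resazurin reduction read by fluorescence.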
# [7] = molecular target: T1, Hexokinase-4 (Homo sapiens) + Glucokinase regulatory protein (Homo sapiens); experiment: qHTS assay for inhibitors of recombinant human GCK-GKRP interaction: HTRF assay (AID 743207)
# How it was run: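 Steps: dispense GCK–GKRP complex (5 nM each, GST- and FLAG-tagged) with 2 uM S6P; pin in compounds; add XL665/Eu-cryptate-labelled antibodies; incubate 60 min at room temperature; read time-resolved FRET at 665 and 615 nm.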
Compound,Potency [1],Potency [2],Potency [3],outcome [4],Potency [5],max response [6],Potency [7],Potency [6]
N#C/C(=C\c1ccc(O)c(O)c1)C(=O)NCCCc1ccccc1,inactive,inactive,inactive,inactive,inactive,8.54%,–,–
C=CC(N)CCC(=O)O (stereo not given),inactive,inactive,inactive,inactive,inactive,-1.49% and -10.7%,–,–
O=C(O)c1cc(=O)c2ccccc2[nH]1,inactive,inactive,–,inactive,inactive,-5.82%,inactive,–
CN(C)c1ccc(/C=C2\C(=O)Nc3ccccc32)cc1,inactive,inactive,–,inactive,inactive,–,inactive,–
CC(C)NC[C@H](O)COc1cccc2[nH]ccc12,inactive,inactive,–,–,–,4.63%,–,–
COc1cc(SC)ccc1C(=O)N1CCC(Cc2ccccc2)CC1,inactive,inactive,inactive,inactive,inactive,12.7%,–,–
Brc1c(Br)c(Br)c2n[nH]nc2c1Br,inactive,inactive,inactive,inactive,inactive,10.7%,–,–
Fc1cccc(/C=N/N=C/c2cccc(F)c2)c1,inactive,inactive,–,inactive,inactive,22.7%,–,–
C=CC(=O)c1ccc(CCCCCC)cc1,inactive,inactive,inactive,inactive,inactive,6.31%,–,–
COc1ccccc1N1CCN(CCN(C(=O)c2ccc(I)cc2)c2ccccn2)CC1,inactive,inactive,inactive,inactive,inactive,4.76%,–,–
CC1OC1P(=O)(O)O (stereo not given),inactive,inactive,inactive,inactive,inactive,-9.6%,–,–
Oc1cc(O)cc(/C=C/c2ccc(O)c(O)c2)c1,inactive,–,–,inactive,inactive,42.8%,inactive,–
CNC(=O)[C@H]1O[C@@H](n2cnc3c(NCc4cccc(I)c4)ncnc32)[C@H](O)[C@@H]1O,–,inactive,inactive,inactive,inactive,55.6%,inactive,–
COC1=C(OC)C(=O)c2ccccc2C1=O,–,inactive,inactive,inactive,inactive,–,inactive,3980 nM (active)
CN(C)CCCO[C@@H]1[C@H]2OC(C)(C)O[C@H]2O[C@@H]1[C@H](O)CO,–,inactive,inactive,inactive,inactive,19.5%,inactive,–
NC[C@@H]1O[C@H](C23CC4CC(CC(C4)C2)C3)Cc2c1ccc(O)c2O,–,inactive,inactive,inactive,inactive,–,inactive,1000 nM (active)
N#C/C(=C\c1ccc(-c2cc(Cl)ccc2Cl)o1)C(=O)Nc1cccc2ncccc12,–,inactive,inactive,inactive,inactive,-7.88%,inactive,–
OC[C@H]1O[C@@H](n2cnc3c(NC4CCCC4)ncnc32)[C@H](O)[C@@H]1O,–,inactive,inactive,inactive,inactive,-3.53%,inactive,–
NCCCS(=O)(=O)O,–,inactive,inactive,inactive,inactive,2.49%,inactive,–
Clc1ccc(N2CCN(Cc3cc4ccccn4n3)CC2)cc1,–,inactive,inactive,inactive,inactive,–,inactive,–
CCNC(=O)[C@H]1O[C@@H](n2cnc3c(N)nc(NCCc4ccc(CCC(=O)O)cc4)nc32)[C@H](O)[C@@H]1O,–,inactive,inactive,inactive,inactive,-4.57%,inactive,–
CN(C)c1nc2c(Br)c(Br)c(Br)c(Br)c2[nH]1,inactive,–,inactive,inactive,inactive,21.9%,inactive,–
COc1ccccc1CNCCCCCCNCCCCCCCCNCCCCCCNCc1ccccc1OC,–,inactive,inactive,inactive,inactive,–,inactive,1000 nM (active)
CCOC(=O)C1=C(C)NC(C)=C(C(=O)OCC)C1c1c(F)c(F)c(F)c(F)c1F,–,4110 nM (active),inactive,inactive,inactive,17%,inactive,–
CN1CCc2cccc3c2C1Cc1ccc(O)c(O)c1-3 (stereo not given),–,inactive,inactive,inactive,inactive,–,inactive,562 nM (active)
N#C/C(=C\c1ccc(O)c(O)c1)C(=O)c1ccc(O)c(O)c1,–,inactive,inactive,inactive,inactive,10.5%,inactive,–
COc1ccc(NC(=O)/C=C/c2ccc(Cl)cc2)cc1,–,inactive,1030 nM (active),inactive,inactive,30.8%,inactive,–
